From PubChem BioAssay (Tox21) come the findings set out here.

Results filed as inconclusive are left out. A number with no mark means an inactive call. Calls of active or inactive are those of the source. Calls follow the shape of the dose curve; as a rule, active = well fitted cell-killing curve with a large enough effect in the repeat runs; inconclusive = weak or mixed curves, or effect the other way; inactive = flat fitted curve, though single readings scatter.
% is scaled to controls: 0 for no effect and ±100 for the full control effect; potency is read from the fitted curve at half-maximal effect.

The experiment can be described thus: qHTS RealTime-Glo MT Cell Viability Assay in HepG2 cells - 40 hour (AID 1224870). Also: nearly all actives have a fitted effect of over 50% in size. The following applies: RealTime-Glo luminescence; series mostly up to 76.8 µM; activity change, negative = cytotoxic: at the top concentration. The source says:
National Center for Advancing Translational Sciences [NCATS]
NIH Chemical Genomics Center [NCGC]
U.S. Environmental Protection Agency [EPA]
National Institutes of Environmental Health Sciences [NIEHS]
National Toxicology Program [NTP]
U.S. Food and Drug Administration [FDA]
Measure of cell viability is critical in the cell-base assay. Analysis of cell viability is necessary for the characterization of cell responses to cytotoxic drugs and environmental stress. A RealTime-Glo MT Cell Viability Assay to monitor cell viability in real time of continues cell culture during 40 hours of compound treatment was used to screen Tox21 10K library compounds in HepG2 cells. The RealTime-Glo MT Cell Viability Assay is a nonlytic, homogeneous, bioluminescent method to measure cell viability in real time using a simple, plate-based method. The assay involves adding NanoLuc luciferase and a cell-permeant prosubstrate to cells in culture. Viable cells reduce the proprietary prosubstrate to generate a substrate for NanoLuc luciferase. This substrate diffuses from cells into the surrounding culture medium, where it is rapidly used by the NanoLuc Enzyme to produce a luminescent signal. The signal correlates with the number of viable cells, making the assay well suited for cytotoxicity studies.
Tox21 Assay Protocol Summary:
The mixture of HepG2 cell suspension and reagents were dispensed at 600cells/6 ul/well in 1536-well tissue culture treated black solid bottom plates using a Multidrop dispenser. After the assay plates were incubated at a 37 C/5% CO2 incubator for 5 hours, 23 nL of compounds dissolved in DMSO, positive and negative controls was transferred to the assay plate by a pintool work station. The plates were incubated at 37 C for 40 hours. The luminescence intensity were measured at 0h, 8h, 16h, 24h, 32h and 40h time points using ViewLux plate reader during compound treatment.
(qHTS replaces the single test concentration by a dilution series.)
`C=CC(=O)OCCOCC(CC)(COCCOC(=O)C=C)COCCOC(=O)C=C`: the Potency was 32.2 µM (active).

For the molecule `O=C1OC(=O)c2ccc3c4c(ccc1c24)C(=O)OC3=O`, the “activity change, negative = cytotoxic” value was -4.61%.

Take `CCCC(=O)OCC(COC(=O)CCC)OC(=O)CCC`: the “activity change, negative = cytotoxic” value is -1.85%.

On to `CCCCCCCCCCCC(=O)N(CC)CC`, for which the “activity change, negative = cytotoxic” value was -12.1%.

Turning to `N#CSCSc1nc2ccccc2s1`, the Potency was 24.5 µM (active).

`COc1cc(C=C2CCC/C(=C\c3ccc(O)c(OC)c3)C2=O)ccc1O`: the Potency is 23.9 µM (active).

In the case of `O=C1NCCN1CCN1CCC(c2cn(-c3ccc(F)cc3)c3ccc(Cl)cc23)CC1`, the Potency is 26.8 µM (active).

Take `C[C@]12CC[C@H]3C(=CCc4cc(O)ccc43)[C@@H]1CCC2=O`: the “activity change, negative = cytotoxic” value was -11.6%.

In the case of `Cc1ccc(N)cc1O`, the “activity change, negative = cytotoxic” value was 0.744%.

As to `COc1ccc(C#N)cc1`, the “activity change, negative = cytotoxic” value is -2.67%.

For the molecule `Cc1cccc(N(C)C)c1`, the “activity change, negative = cytotoxic” value was 2.05%.

With `Cc1cc(C)c(C=O)c(C)c1`, the “activity change, negative = cytotoxic” value is 22.2%.

Consider `CC(=O)c1ccccc1N`, for which the “activity change, negative = cytotoxic” value was -1.36%.

With `Cc1ccc2ccc3cccc4ccc1c2c34`, the “activity change, negative = cytotoxic” value was -0.775%.

Regarding `CC(C)c1cccc(C(C)C)c1N1C(=O)c2ccc(O)cc2C1=O`, the Potency is 43.6 µM (active).

On to `CC(C)C(=O)OCc1ccccc1`, for which the “activity change, negative = cytotoxic” value is 11.3%.

Turning to `NCCCCCCNCCCCCCN`, the “activity change, negative = cytotoxic” value was -1.23%.

Turning to `O[C@@H](c1cc(C(F)(F)F)nc2c(C(F)(F)F)cccc12)[C@H]1CCCCN1`, the Potency is 13.4 µM (active).

Regarding `Cc1ccc(O)cn1`, the “activity change, negative = cytotoxic” value was 1.61%.

As for `CCC(=O)CC(C)CC` (stereo not given), the activity change, negative = cytotoxic was -5.05% [at 0.29 µM].

As to `CCOC(=O)COc1ccc(C)cc1`, the “activity change, negative = cytotoxic” value was 2.07%.

On to `COCC(=O)O[C@]1(CCN(C)CCCc2nc3ccccc3[nH]2)CCc2cc(F)ccc2[C@@H]1C(C)C`, for which the Potency was 10.7 µM (active).

For `COc1cc(C(C)C)c2c(c1)S(=O)(=O)N(COc1cc(=O)n3cccc(OCCN4CCCCC4)c3n1)C2=O`, the activity change, negative = cytotoxic was -2.06% [at 15.8 µM].

With `CCCCCCCCCCCCN(CCO)CCO`, the Potency was 38.7 µM (active).

Regarding `ClC/C=C\CCl`, the “activity change, negative = cytotoxic” value was -2.1%.

In the case of `CC(C)N=C(N)/N=C(\N)Nc1ccc(Cl)cc1`, the “activity change, negative = cytotoxic” value is -5.69% [at 35.3 µM].

In the case of `CC(C)=C1CC[C@@H](C)CC1=O`, the “activity change, negative = cytotoxic” value is 0.187%.

For `CNC(=S)NN`, the “activity change, negative = cytotoxic” value was -7.23%.

As to `CC(C)(C)CC(C)(C)c1ccccc1O`, the “activity change, negative = cytotoxic” value was 2.92%.

As to `CC(C)(c1cc(Br)c(O)c(Br)c1)c1cc(Br)c(O)c(Br)c1`, the Potency result was “inactive”.

With `C[C@@H]1CC[C@H]2C(C)(C)[C@H]3C[C@@]12CC[C@@]3(C)O`, the “activity change, negative = cytotoxic” value was 4.5%.

As for `O=S(=O)(O)CCCN1CCOCC1`, the “activity change, negative = cytotoxic” value is 1.32%.

Regarding `COC(=O)NCCC[Si](OC)(OC)OC`, the “activity change, negative = cytotoxic” value is -11.1%.

Turning to `Cc1oc(-c2ccccc2)nc1CCOc1ccc(C[C@H](Nc2ccccc2C(=O)c2ccccc2)C(=O)O)cc1`, the “activity change, negative = cytotoxic” value is 1.55%.

`CC1(C)C(=O)N(Br)C(=O)N1Br`: the “activity change, negative = cytotoxic” value is -1.38%.

For the molecule `CCCCCCCC(C)=O`, the “activity change, negative = cytotoxic” value was 5.01%.

As for `CCC(C)(C)c1cc(O)c(C(C)(C)CC)cc1O`, the “activity change, negative = cytotoxic” value is -19.5%.

In the case of `Nc1ncnc2c1ncn2[C@@H]1O[C@H](COP(=O)(O)O)[C@@H](O)[C@H]1O`, the “activity change, negative = cytotoxic” value was 2.37% [at 35.3 µM].

Turning to `COc1nccnc1CC(C)C`, the “activity change, negative = cytotoxic” value was -3.77%.

As for `c1cc2c3c(c1)ccc1cccc(c13)C2`, the “activity change, negative = cytotoxic” value was 0.941%.
